The structures appear in SMILES notation. This is part of a sample that, as a whole, favours compounds with a hit. Of some 83,000 tested, about 20% had one in any assay.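 A percent growth of 40 corresponds to 60% growth inhibition; 0 means no net growth; -100 means all cells died. Active threshold: below 10.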 Active and inactive are the calls of the source.

These results are taken from PubChem BioAssay (NCI).

This experiment concerns HL-60(TB) leukemia. Kind of experiment: NCI-60 one-dose screen, 48 h (100 = growth as untreated, 0 = no growth, -100 = all killed). Conditions: 10 µM unless noted. The method, then: Growth inhibition of the HL-60(TB) human tumor cell line is measured as a screen for anti-cancer activity. Cells are grown in 96 well plates and exposed to the test compound for 48 hours. Compounds are tested at a single concentration, which is 10^-5 M for most compounds. The reported endpoint is percent growth (GI% or GIPRCNT), where numbers from 0 - 100% represent growth inhibition, and numbers from -100% - 0 represent cell death. For example, a value of 40 represents 60% growth inhibition. A value of 0 means no net growth occurred over the course of the experiment. A value of -40 indicates 40% of cells at the beginning of the experiment died by the end of the experiment. A value of -100 means all cells are dead at the end of the experiment.
NCI-60 Human Tumor Cell Lines Screen was performed using the standard one-dose NCI protocol, which is described in more detail at https://dtp.cancer.gov/discovery_development/nci-60/default.htm.
Compounds with GIPRCNT values below 10 were considered active. Activity score was based on GIPRCNT using the following formula: […]
Score is 0 for GIPRCNT values of 100 or above, 50 for GIPRCNT values of 0, and 100 for GIPRCNT values of -100.
As for `CS(=O)(=O)Nc1cc(-c2ccc3ncnc(Nc4ccc(OCc5ccccn5)c(Cl)c4)c3c2)cnc1Cl`, the growth was 4.82% (active).
As to `C[C@]1(O)CC(=O)[C@]2(O)C3=C(C=C[C@]2(O)C1)C(=O)c1c(O)cccc1C3=O`, the growth was -43.8% (active).
Consider `Ic1ccc(Nc2nc3nonc3nc2Nc2ccc(I)cc2)cc1`, for which the growth is -50.2% (active).
Under `Brc1ccccc1Nc1ccc2nnc(-c3ccncc3)n2n1` stands 96.4% (inactive).
The value for `COC(=O)Nc1nc2ccc(C(=O)C3CC3)cc2[nH]1` was -56.2% (active); that for `N=C(N)c1ccc(-c2ccc(-c3ccc(Cl)cc3Cl)o2)cc1` was -60.8% (active).
The value for `COc1ccc(C2CC(c3ccc(OC)cc3O)=NN2c2ccc(S(N)(=O)=O)cc2)cc1` (stereo not given) was -23.2% (active); that for `COc1ccc(C2SCC(=O)Nc3c2c(C)nn3-c2nc3ccc(C)cc3s2)cc1O` (stereo not given) was 3.8% (active).
As for `CCCCCCCCCCCCOc1ccc(C(=O)Oc2ccc(CSP3(=O)OCC4OC(n5cnc6c(N)ncnc65)C(F)C4OP(=O)(O)OCC4OC(n5ccc(=O)[nH]c5=O)C(F)C4O3)cc2)cc1` (stereo not given), the growth was -18.4% (active).
For `CN1CCN(C(=O)c2cc(-c3ccc4ncnc(N5CCc6cc(F)c(Cl)cc65)c4c3)cnc2N)CC1`, the growth was -32.5% (active).
On to `CN1CCN(/C=C2\CC(C(=O)NCc3ccc(Cl)cc3Cl)NC2=O)CC1` (stereo not given), for which the growth was 103% (inactive).
The value for `CCOC(=O)C(O)C(O)C(=O)OCC` (stereo not given) was 102% (inactive).
Consider `Cc1ccc(S(=O)(=O)N(C)CCCCCC(=O)O)cc1`, for which the growth is 93.4% (inactive).
The value for `O=C1c2cccc(NCCN=Cc3cc([N+](=O)[O-])ccc3O)c2C(=O)c2c(NCCN=Cc3cc([N+](=O)[O-])ccc3O)cccc21` was 70.8% (inactive); that for `CN(C)CCCn1c2c(c3cnccc3c1=O)C(=O)c1ccccc1-2` was 2.29% (active); that for `O=C1C=CC(Nc2ccccc2[N+](=O)[O-])C1Nc1ccccc1[N+](=O)[O-]` (stereo not given) was 25.1% (inactive).
Turning to `CCC(=O)Sc1ccccc1C(=O)Nc1ccc(Cl)cc1`, the growth is 37.6% (inactive).
Under `Cc1c(C(=O)Nc2nc3ccccc3[nH]2)cnn1-c1ccccn1` stands 58.5% (inactive); under `CC(C)C[C@@H](C(=O)N[C@H](C(=O)OC1CCCC1)c1ccccc1)[C@H](O)C(=O)NO`, 35.9% (inactive).
As to `Cc1cc(C)c(C=O)c(C)c1`, the growth is 84.1% (inactive).
In the case of `COc1ccc(N=C2NN=C(c3c[nH]c4ccccc34)CS2)cc1OC`, the growth is 47% (inactive).
The value for `C#CCOc1ccc2nc(CCl)c(Cl)c(Nc3cccc(C(F)(F)F)c3)c2c1` was 56.1% (inactive); that for `O=C1/C(=C\c2ccc(F)cc2)CN(C(=O)c2ccccc2F)C/C1=C\c1ccc(F)cc1` was -4.26% (active); that for `O=NN(CC(=O)NNc1ccccc1)CC(=O)NNc1ccccc1` was 31.6% (inactive).
Regarding `COc1cc(Cl)cc(-c2nn(-c3cccc(NC(=O)Nc4cccc(C(F)(F)F)c4)c3)cc2-c2ccncc2)c1`, the growth is -7.89% (active).
The value for `CN(C)c1ccc2nc3ccc(=N)cc-3sc2c1` was -28.5% (active); that for `C=CC(=O)N1CCC(Oc2cc3c(Nc4ccc(Cl)c(Cl)c4F)ncnc3cc2OC)CC1` was 24.7% (inactive).
Regarding `O=C(Oc1ccccc1)c1cc(O)c(O)c(O)c1`, the growth was -5.58% (active).
In the case of `COc1ccccc1CNCCCN1C(=O)c2ccc3c4c(ccc(c24)C1=O)C(=O)N(CCCNCCCCNCCCN)C3=O`, the growth was -54.4% (active).
For the compound `O=C(CN1CCN(c2cc3c(cc2F)c(=O)c(C(=O)O)cn3C2CC2)CC1)Nc1ccc(C(=O)/C=C/c2ccc(Cl)cc2)cc1`, the growth is 134% (inactive).
The value for `COC(=O)/C=C1\SC(=Nc2ccc(C(F)(F)F)cc2)N(CCc2c[nH]c3ccccc23)C1=O` was -55.4% (active).
For `COC(=O)[C@@]1(C)CC[C@]2(C)CC[C@]3(C)C4=CC=C5C(=CC(=O)C(O)=C5C)[C@]4(C)[C@@H](O)C[C@@]3(C)[C@@H]2C1`, the growth was 49.6% (inactive).
Under `O=C1/C(=C\c2ccc(Br)cc2)CN(C(=O)c2ccccc2F)C/C1=C\c1ccc(Br)cc1` stands 33.6% (inactive); under `CCCCOc1ccc(/C=C2/SC(N3CCCC3)=NC2=O)cc1`, 98% (inactive).
Under `CN1NC(c2ccccc2)NN(C)C1=O` stands 105% (inactive); under `NCCCN(CCCN)CCCNCc1c2ccccc2c(CNCCCN(CCCN)CCCN)c2ccccc12`, 100% (inactive).
Under `CCOC(=O)c1ccc(Nc2ncnc3ccc(NC(=O)c4ccccc4)cc23)cc1` stands 69.9% (inactive); under `CN1C(=O)C2(SCC(C(=O)NCC(=O)OC(C)(C)C)N2C(=O)C2CCCCC2)c2ccccc21` (stereo not given), 93.7% (inactive); under `CN(C)CCCN1c2ccccc2Sc2ccc(C(F)(F)F)cc21`, 0.95% (active).
On to `COC(=O)[C@]12CC[C@@H](C)[C@H](C)[C@@H]1C1=CC[C@@H]3[C@@]4(C)C[C@@H](O)OC[C@](C)(C=O)C4C(=O)C[C@@]3(C)[C@]1(C)CC2` (stereo not given in full), for which the growth was -13.3% (active).
